Shown are actives, neighbours in structure and some others; about 17% of the full set was active somewhere.
TDP1 block: inhibitors of human tyrosyl-DNA phosphodiesterase TDP1. Q9NUW8. recombinant TDP1, AlphaScreen DNA substrate cleavage. Potency, µM (doses to about 130 µM), for the others: top-dose activity change, negative = inhibition, actives largely listed as inhibitors. 0.28% of 350,000 active. AID 485290; note: % is set by controls: 0 for no effect and ±100 for the full control effect; nearly all actives have a fitted effect of over 40% in size
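E. coli-derived human Tdp1, 1 nM final. Cpd preinc 15 min RT; substrate 15 nM final, 5 min RT; AS bead mix 10 ug/ml final, 10 min RT. Signal loss = tyrosine-FITC cleavage. No-enzyme wells = max signal.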
ClpP mod: qHTS Assay for Activators of ClpP; purified B. subtilis ClpP, FRET peptide cleavage, 20 min; AID 651965, 2013; Potency, µM (top dose mostly 57.5 µM), inactives show top-dose activity change, negative = active; ATP-dependent Clp protease proteolytic subunit (Bacillus subtilis (strain 168)), P80244; 1.9% of 340,000 active; active = well fitted falling curve with a large enough effect; inconclusive = small, poorly fitted or top-dose-only effect; inactive = no such curve, though single readings can be large or run the other way; note: the source files actives as falling curves though it sought activators and does not explain the sign; nearly all actives have a fitted effect of over 65% in size
Target sequence (P80244 whole entry, looked up): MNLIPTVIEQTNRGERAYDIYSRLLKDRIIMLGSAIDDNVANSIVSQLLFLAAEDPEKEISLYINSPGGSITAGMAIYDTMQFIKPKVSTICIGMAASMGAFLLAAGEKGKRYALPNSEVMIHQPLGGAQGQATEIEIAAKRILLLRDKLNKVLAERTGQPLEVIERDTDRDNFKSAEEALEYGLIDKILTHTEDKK
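Buffer: 100 mM Tris/HCl pH8, 100 mM KCl, 0.05% low protease BSA, 2.5% glycerol, 0.01% Tween-20. ClpP 10 microg/mL final; 20 min RT; delta FRET normalized to ADEP and DMSO controls.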
TDP1 cell noCPT: qHTS for Inhibitors of human tyrosyl-DNA phosphodiesterase 1 (TDP1): qHTS in cells in absence of CPT; Potency, µM (series often up to 46.2 µM), for the others: top-dose activity change, negative = growth inhibition, hits mostly inhibitors; DT40 Tdp1-/- hTDP1 cells, no CPT, ATP luminescence, 48 h; 15% of 420,000 active; note: % is set by controls: 0 for no effect and ±100 for the full control effect; nearly all actives have a fitted effect of over 55% in size
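Chicken DT40 Tdp1-/- cells stably complemented with human TDP1 were seeded at 400 cells/well with DMSO in place of 20 nM camptothecin. After compound pinning, cells grew at least 48 hr at 37 °C; viability read by CellTiter-Glo luminescence.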
TDP1 cell CPT: DT40-hTDP1 cell growth loss with CPT; chicken DT40 Tdp1-/-;hTDP1 cells + 20 nM CPT, ATP luminescence, 48 h; Potency, µM (doses to about 46.2 µM), inactives show at the top dose activity change, negative = growth inhibition, actives largely listed as inhibitors; 12% of 420,000 active; AID 686979; note: % is set by controls: 0 for no effect and ±100 for the full control effect; nearly all actives have a fitted effect of over 55% in size
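Chicken DT40 Tdp1-/- cells complemented with human TDP1, 400 cells/well, exposed to compounds plus 20 nM camptothecin for at least 48 h at 37 C; viability read as ATP content by CellTiter-Glo luminescence.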
* = called active by the depositor; ? = inconclusive; / = not tested or not shown; [ ] = another dose, or the depositor's remark. Unless noted, calls come from the whole dose curve; as a rule, active = well fitted curve in the direction sought with a large enough effect; inconclusive = small, poorly fitted or top-dose-only effect, or another doubt; inactive = no such curve, though single readings can be large; an effect the other way counts as inactive or inconclusive. Potency is the fitted concentration of half-maximal effect.

SMILES	TDP1 block	ClpP mod	TDP1 cell noCPT	TDP1 cell CPT
O=C(NCC1(c2ccccc2)CCCC1)C1(c2ccccc2)CCCC1	-10.6%[56.1 µM]	-3.4%	?	?
O=C1COc2ccc(-c3cc(-c4ccc(F)cc4)c4c(n3)-c3cc(Cl)ccc3OC4)cc2N1	3.2%	-10.6%	?	?
COc1ccc(Nc2ncc3c(n2)CCN(Cc2cc(Br)cs2)C3)c(OC)c1	8.8%	-3.4%	14.6µM*	18.4µM*
CCOc1ccc(/C=C/c2nc(C#N)c(N3CCN(CC)CC3)o2)cc1	-2.3%	4.5%	5.8µM*	6.51µM*
COc1ccc(S(=O)(=O)N(C)C)cc1NC(=O)c1ccc(OCC(=O)N2CCOCC2)c(OC)c1	0.3%[0.505 µM]	-0.8%	7.9%	2.0%
CC1(C(=O)NS(=O)(=O)c2ccccc2)CCN1C(=O)CCc1ccccc1 (configuration not stated)	/	-0.8%	-11.0%	-42.4%
CCc1ccc(/C=N/NC(=S)NCCc2ccccc2)cc1	8.5%	4.2%	16.4µM*	?
Cc1ccccc1NC(=O)N1CCCC(c2nc(-c3ccc(C(C)C)cc3)no2)C1 (configuration not stated)	-12.2%	-0.1%	35.5µM*	15.8µM*
O=C(O)c1cc(S(=O)(=O)Nc2cc(Cl)ccc2Oc2ccccc2)ccc1O	4.6%	-29.2%	14.6%	2.4%
COc1ccccc1NC(=O)c1ccc(S(=O)(=O)N(C)c2ccccc2OC)cc1	0.5%	-1.5%	?	?
CCNC(=O)C1CCCN(C(=O)c2cccc(OC(F)(F)F)c2)CC1 (configuration not stated)	/	-2.7%	?	?
c1csc(CCNc2ncnc3sc4c(c23)CCC4)c1	2.9%	-1.5%	8.2µM*	3.66µM*
O=C(C1CCC(=O)N(C2CC2)C1)N1CCC(Oc2cccc(F)c2)CC1 (configuration not stated)	1.0%[56.1 µM]	-1.6%	-1.9%	-20.3%
Nc1ccc(/C=C/c2nc3ccccc3s2)cc1	/	-1.6%	12.6µM*	11.2µM*
Cc1scc(CN2CCN(c3ccc(F)cc3)CC2)c1C	2.6%	-1.6%	?	?
CCCCC(=O)NC(c1ccc(N(C)C)cc1)c1ccc2cccnc2c1O (configuration not stated)	/	/	0.731µM*	1.03µM*
COc1ccc(NC(=O)c2ccco2)cc1NC(=O)c1cccc(C)c1OC	4.2%	-1.8%	11.6µM*	20.6µM*
Cc1oc2c(c1C(=O)Nc1cccc(Br)c1)C1=NCCN1C=N2	5.8%	-3.0%	-8.3%	-6.0%
Cc1ccc(CSCCNS(=O)(=O)c2ccccc2)cc1	5.5%	-1.8%	29.1µM*	-23.1%
OC[C@@H]1OC(O)[C@H](O)[C@H](O)[C@H]1O (some centres not stated)	10.2%	/	/	/
CC(=O)c1cccc(CN2CCN(Cc3ccccc3)C(CCO)C2)c1 (configuration not stated)	7.6%	2.9%	-7.1%	-5.9%
Cc1cccc(OCC(O)Cn2c(=N)n(CCN3CCCCC3)c3ccccc32)c1 (configuration not stated)	2.9%	-4.0%	13µM*	11.6µM*
NC(=O)c1cc([N+](=O)[O-])c(Cl)cc1NCc1ccccn1	-2.8%	-5.4%	25.9µM*	?
COc1ccc(Nc2cc(Nc3cc(OC)c(OC)c(OC)c3)ncn2)cc1	/	0.0%	20.6µM*	18.4µM*
O=S(=O)(c1ccc(F)cc1)N1CCC(n2cnc3ccccc32)CC1	/	0.4%	-14.8%	-3.3%
CCOc1cc(/C=N/NC(=O)C(=O)NCCCOC(C)C)cc(Br)c1O	-1.1%	-3.4%	-15.8%	18.7%
CCOC(=O)COc1ccc(/C=C/[N+](=O)[O-])c(OCC(=O)OCC)c1	-2.0%	-1.8%	20.6µM*	11.6µM*
COC(=O)c1cccc(NC(=O)COc2cccc([N+](=O)[O-])c2)c1	1.8%	-1.9%	?	-13.1%
CCN(C(=O)COC(=O)/C=C/c1ccco1)C1CCCCC1	20µM*	1.4%	-15.2%	1.0%

Bioassay records (PubChem BioAssay)
